The text below walks through data of PubChem BioAssay (NCI).

About 83,000 compounds went through this panel and 20% of them were active in at least one assay; those are over-represented in the sample as a whole.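 Each cell line was grown in a 96-well plate and treated with one concentration of compound for 48 hours. Values below 10 were considered active.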 Values without a mark were called inactive. Calls of active or inactive are those of the source.

Among the test systems are RPMI-8226 leukemia; OVCAR-8 ovarian; OVCAR-5 ovarian; OVCAR-4 ovarian; SK-OV-3 ovarian; IGROV1 ovarian; OVCAR-3 ovarian; NCI/ADR-RES ovarian; T-47D breast; HS 578T breast.
Test in all cases: NCI-60 one-dose screen, 48 h (100 = growth as untreated, 0 = no growth, -100 = all killed)
Common to all, as to settings: 10 µM

On to `CCN(CCCCCCN1CC(=O)N(CCCCCCN(CC)Cc2ccccc2OC)CC1=O)Cc1ccccc1OC`, for which the growth in the assay with RPMI-8226 leukemia is 30.3%; in the assay on OVCAR-8 ovarian, 86.7%; in the assay with OVCAR-5 ovarian, 68.9%; in the assay with OVCAR-4 ovarian, 77.1%; with SK-OV-3 ovarian it was 102%; in the assay on IGROV1 ovarian, 61.1%. The growth in the assay on OVCAR-3 ovarian is 59.5%; in the assay with NCI/ADR-RES ovarian, 70.9%; in the assay on T-47D breast, 90.8%.
On to `CCCCOC(=O)Oc1ccc(C(=O)Oc2ccc(OCC)cc2)cc1`, for which the growth with RPMI-8226 leukemia is 74.6%; in the assay with OVCAR-8 ovarian, 99.1%; in the assay with OVCAR-5 ovarian it was 94.3%; in the assay on OVCAR-4 ovarian, 87.9%; in the assay with SK-OV-3 ovarian it was 111%; in the assay on IGROV1 ovarian, 105%. In addition, the growth is 98.6% in the assay on OVCAR-3 ovarian, 94.5% with HS 578T breast and 111% in the assay on T-47D breast.
As to `O=C(CC(c1ccccc1)N1CCOCC1)c1ccccc1` (stereo unspecified), the growth in the assay with RPMI-8226 leukemia was 5.15% (active); with OVCAR-8 ovarian, 96.6%; in the assay with OVCAR-5 ovarian it was 79.3%; with OVCAR-4 ovarian it was 98.3%; with SK-OV-3 ovarian it was 104%; in the assay on IGROV1 ovarian it was 97.4%. Further, the growth is 94.7% in the assay on OVCAR-3 ovarian, 91.2% in the assay on NCI/ADR-RES ovarian and 72% in the assay on T-47D breast.
Take `CCCCCCCCCCCCCCCCCC(=O)OCCCCCCC`: the growth in the assay on RPMI-8226 leukemia was 96.8%; with OVCAR-8 ovarian, 102%; with OVCAR-5 ovarian, 106%; in the assay with OVCAR-4 ovarian, 110%; in the assay with SK-OV-3 ovarian, 105%; with IGROV1 ovarian, 111%. In addition, the growth in the assay with OVCAR-3 ovarian was 101%; with HS 578T breast it was 109%; in the assay with T-47D breast, 99.6%.
Regarding `COc1cc(-c2nc(Nc3nc4ccccc4s3)[nH]c(=O)c2C#N)cc(OC)c1O`, the growth in the assay with RPMI-8226 leukemia is 89.9%; in the assay with OVCAR-8 ovarian, 99%; in the assay on OVCAR-5 ovarian it was 109%; in the assay with OVCAR-4 ovarian, 109%; in the assay on SK-OV-3 ovarian it was 108%; in the assay on IGROV1 ovarian, 128%. Also, the growth was 104% in the assay with OVCAR-3 ovarian, 107% with HS 578T breast, 111% with NCI/ADR-RES ovarian and 102% with T-47D breast.
On to `CCCCN(CCCC)CCCCCCCCC(O)c1cc2ccccc2c2ccccc12` (stereo unspecified), for which the growth in the assay with RPMI-8226 leukemia is -7.55% (active); in the assay on OVCAR-8 ovarian it was 49.4%; in the assay on OVCAR-5 ovarian, 74.8%; in the assay on OVCAR-4 ovarian it was 46.2%; in the assay on SK-OV-3 ovarian it was 80.7%; with IGROV1 ovarian it was 44.8%. The growth is 73.7% in the assay on HS 578T breast, 54.6% in the assay on NCI/ADR-RES ovarian and 31.7% in the assay with T-47D breast.
Regarding `COc1ccc2c(c1)O/C(=C\c1ccc([N+](=O)[O-])s1)C2=O`, the growth was 1.62% (active) in the assay with RPMI-8226 leukemia; 0.767% (active) in the assay with OVCAR-8 ovarian; 61.4% with OVCAR-5 ovarian; -32.2% (active) with OVCAR-4 ovarian; 60.2% in the assay on SK-OV-3 ovarian; -29.4% (active) with IGROV1 ovarian. Further, the growth with OVCAR-3 ovarian was -30.5% (active); in the assay with HS 578T breast, 18.3%; in the assay on NCI/ADR-RES ovarian, 54.5%; with T-47D breast, 16%.
For the molecule `CCN(CC)Cc1cc(Nc2ccnc3cc(Cl)ccc23)ccc1OC`, the growth with RPMI-8226 leukemia is 72.2%; in the assay on OVCAR-8 ovarian it was 91.7%; with OVCAR-5 ovarian, 109%; with OVCAR-4 ovarian, 68.2%; in the assay with SK-OV-3 ovarian, 102%; in the assay with IGROV1 ovarian, 94.5%. The growth with OVCAR-3 ovarian is 93.6%; in the assay with NCI/ADR-RES ovarian, 89.5%; in the assay with T-47D breast it was 102%.
Turning to `COc1ccccc1CNCCN1C(=O)c2ccc3c4c(ccc(c24)C1=O)C(=O)N(CCNCc1ccccc1OC)C3=O`, the growth with RPMI-8226 leukemia is -67.7% (active); in the assay on OVCAR-8 ovarian, -77.7% (active); in the assay on OVCAR-5 ovarian, -52.6% (active); in the assay on OVCAR-4 ovarian, -99.7% (active); with SK-OV-3 ovarian, -79.6% (active); in the assay with IGROV1 ovarian, -72.5% (active). The growth in the assay on OVCAR-3 ovarian was -78.5% (active); in the assay on NCI/ADR-RES ovarian, -62.6% (active); in the assay on T-47D breast, -65.8% (active).
Regarding `O=C(NN1C(=O)CSC1c1ccc(Cl)cc1)c1cccnc1` (stereo unspecified), the growth with RPMI-8226 leukemia is 74.8%; with OVCAR-8 ovarian, 99.7%; with OVCAR-5 ovarian, 86.7%; in the assay on OVCAR-4 ovarian, 118%; in the assay on SK-OV-3 ovarian, 106%; in the assay with IGROV1 ovarian it was 112%. Besides, the growth in the assay with OVCAR-3 ovarian is 121%; in the assay with NCI/ADR-RES ovarian, 91.4%; in the assay on T-47D breast, 102%.
For the molecule `COc1ccc(-c2nn(-c3cccc(NC(=O)c4ccc5c(c4)OCCO5)c3)cc2-c2ccncc2)cc1Cl`, the growth is -11.4% (active) in the assay with RPMI-8226 leukemia; 29.6% in the assay with OVCAR-8 ovarian; 42.7% in the assay on OVCAR-5 ovarian; 49% in the assay with OVCAR-4 ovarian; 25.9% in the assay with SK-OV-3 ovarian; 41.5% in the assay on IGROV1 ovarian. The growth was 4.99% (active) in the assay on OVCAR-3 ovarian, 1.38% (active) with HS 578T breast, 10.2% in the assay with NCI/ADR-RES ovarian and 19.5% in the assay with T-47D breast.
Take `CN(C)c1ccc(Cc2ccc(N(C)C)cc2Cl)c(Cl)c1`: the growth in the assay on RPMI-8226 leukemia was 81.1%; with OVCAR-8 ovarian it was 101%; in the assay with OVCAR-5 ovarian, 99.6%; in the assay with OVCAR-4 ovarian, 78.6%; in the assay on SK-OV-3 ovarian, 103%; in the assay on IGROV1 ovarian it was 90.7%. In addition, the growth in the assay on OVCAR-3 ovarian was 94.9%; in the assay on NCI/ADR-RES ovarian, 101%; in the assay with T-47D breast it was 87.1%.
Consider `COc1ccc(S(=O)(=O)NCCCNc2nccc(-c3c(-c4ccc(F)cc4)nc4sccn34)n2)cc1`, for which the growth in the assay on RPMI-8226 leukemia was 47.8%; in the assay on OVCAR-8 ovarian, 41.9%; with OVCAR-5 ovarian it was 92.6%; in the assay on OVCAR-4 ovarian, 77.3%; in the assay on SK-OV-3 ovarian it was 74.5%; in the assay on IGROV1 ovarian, 30.2%. The growth in the assay with OVCAR-3 ovarian is 74.9%; in the assay on HS 578T breast, 83%; with NCI/ADR-RES ovarian, 53.3%; with T-47D breast it was 24.2%.
Regarding `COc1ccc(-c2nc(-c3nc4ccc(Cl)cc4[nH]3)c3ccccn23)cc1`, the growth in the assay on RPMI-8226 leukemia is 49.3%; with OVCAR-8 ovarian, -27.1% (active); with OVCAR-5 ovarian, 82.5%; in the assay with OVCAR-4 ovarian it was -77% (active); with SK-OV-3 ovarian, -47.8% (active); in the assay with IGROV1 ovarian, 84.8%. Also, the growth in the assay on OVCAR-3 ovarian was 8.15% (active); with HS 578T breast it was -19.3% (active); in the assay with NCI/ADR-RES ovarian, 33.6%; in the assay on T-47D breast, 64.7%.
